# Reference: PubChem BioAssay AID1347417 (National Center for Advancing Translational Sciences (NCATS), 2020)
# Out of some 120,000 compounds screened, about 5,300 (4.4%) were called active. Entries that show only a call come without a potency. Inconclusive results (about 22%) are left out. This is one part of a sample in which actives are shown more often than they occur. Values without a mark were called inactive. Calls follow the shape of the dose curve; as a rule, active = well fitted inhibition curve with a large enough effect; inconclusive = small, poorly fitted or top-dose-only effect; inactive = no such curve, though single readings can be large or run the other way.
# Assay: qHTS Primary assay for Inhibitors of Plasmodium falciparum Dd2 growth in vitro; also: nearly all actives have a fitted effect of over 65% in size
# Settings: P. falciparum Dd2 growth, SYBR Green, 72 h; series mostly up to 28.9 µM
# Excerpt: Malaria, a parasitic disease spread to humans through the bite of a Plasmodium infected Anopheles mosquito, continues to be a global health burden affecting millions of people, with an estimated 228 million cases and 405,000 deaths in 2018. Concerns about safety and limitations of current antimalarial treatments strongly emphasize the need to develop new therapeutic options. The scarce number of chemotypes and validated drug targets with efficacy against the liver stage, have hindered development of new antimalarials. To address this, a chemoprophylactic drug discovery effort was conducted through a combined phenotypic high-throughput asexual blood stage and liver stage screen, providing a robust foundation to identify liver-stage active lead chemotypes. Compounds were initially screened against Plasmodium falciparum Dd2 strain parasites using a in vitro SYBRGreen-1 based 72 hr proliferation assay to identify novel chemotypes to advance to liver stage assays. NIH/NCATS Early Translation Branch Assay Submitter (PI): Anton Simeonov Ph.D.
# Malaria-vivax Assay Protocol: PROTOCOL TABLE (as described by Inglese et al., 2007) SEQUENCE No. (e.g., 1, 2, 3, etc.); […] (e.g., Cells, Incubation, Reagent, etc.); VALUE; DESCRIPTION SEQUENCE, Parameter, Description 1; Reagent; 3 uL complete malaria growth medium, 1536 TC treated Black clear bottom plate 2; Controls; 23 nL positive control artesunate (300 nM final) to column 1; Neutral control DMSO to columns 2-4 3; Compound; 23 nL of compounds in dose response concentration (29 uM to 0.5 nM final) 4; Reagent; 5 uL malaria infected red blood cells (2.5% hematocrit final, 0.3% parasitemia 5; Time; 72 hours at 37C (5% O2, 5% CO2, 90% N2; 95% Rh) 6; Reagent; 2 uL lysis buffer/SYBRGreen-1, 25 sec shake immediately following dispense 7; Time; ~16 hours at 37C (5% O2, 5% CO2, 90% N2; 95% Rh) 8; Detector; EnVision (PerkinElmer) bottom read at 485/14nm excitation and 535/25 nm emission NOTES (numbers refer to sequence above): 1; Complete Malaria Growth Media: 1X RPMI-1640 w/L-glutamine, 5.5g/L Albumax II, 367 uM Hypoxanthine, 25 mM HEPES, 0.25% Sodium Bicarbonate, 35 uM Gentamicin sulfate 2; Controls were added using the Kalypsis Pintool (Wako USA) equipped with 1536 pinhead 3; Compounds were added in a 7-point, titration with a high final concentration of 29 uM by Pintool from seven inter-plate titrations of library plates and two DMSO control plates at the beginning and end (see Yasgar et al., 2008). 4; Red blood cells infected with Plasmodium falciparum Dd2 parasites were used. 6; Lysis buffer: 20 mM Tris-HCl, 10 mM EDTA, 0.16% Saponin, 1.6% Triton-X, 10X SYBR Green. REFERENCE: Inglese J, Shamu CE, Guy RK. 2007. Reporting data from high-throughput screening of small-molecule libraries. Nat Chem Biol. doi:10.1038/nchembio0807-438 Yasgar A, Shinn P, Jadhav A, Auld D, Michael S, Zheng W, Austin CP, Inglese J, Simeonov A. 2008. Compound Management for Quantitative High-Throughput Screening. J Lab Autom 13:79-89. doi:10.1016/j.jala.2007.12.004
# Potency is read from the fitted curve at half-maximal effect.
SMILES,Potency,"activity, negative = inhibition"
COc1cccc(C(=O)N2CCCN(C(=O)C3CC3)c3ccccc32)c1OC,inactive,
COCCn1ncc(N2CCC(NC(=O)C3CCC3)CC2)cc1=O,inactive,
Cn1cncc1-c1nnc([C@H]2CCN(CC3CC3)C2)o1,inactive,
O=C1OC[C@@H]2CCN(Cc3cnc4ccccc4c3)Cc3ccc(F)cc3N12,5.62 µM (active),
Cc1ccc(-c2nc(S(=O)(=O)c3ccc(C)cc3)c(N3CCCCCC3)o2)cc1,inactive,
Cc1ccc(-n2c(=O)c3cccnc3n2CC(=O)NCc2ccc(F)cc2)cc1C,inactive,
CNC(=O)[C@@H]1CN(C(=O)c2ccco2)C[C@H]1COC,inactive,
COc1cc2c(cc1OCc1ccncc1)NC(=O)C21CCN(c2ncccn2)CC1,inactive,
Cc1noc([C@@H]2CN(S(=O)(=O)c3ccc4c(c3)CCC4)C[C@H]2C(N)=O)n1,inactive,
O=C(C1CCCC1)N1CCCC(c2noc(COc3ccccc3)n2)C1 (configuration not stated),8.91 µM (active),
O=C(Cc1ccsc1)N1CCC(Oc2ccccc2)C1 (configuration not stated),inactive,
COc1ccc(S(=O)(=O)N2CCN(c3ccc(F)cc3)CC2)cc1-c1noc(C)n1,inactive,
COc1cccc(CN2CCc3c(cc(C(=O)NCCN4CCCCC4)n3C)C2)c1,3.98 µM (active),
CCn1cc(-c2ccc(C)cc2)cc1C(=O)NCc1cccnc1,inactive,
CN1CCCN(C(=O)c2ccccc2OC(F)(F)F)c2ccccc21,inactive,
CCN1CC2(CCN(C(=O)c3cc4c(nc3OC)CCC4)CC2)OC1=O,inactive,
COCCCNC(=O)c1cc(C2CC2)nc2onc(C3CCCN3)c12 (configuration not stated),inactive,
COCCn1nnnc1C1CC2(CCOCC2)C(=O)N1Cc1ccc(SC)cc1 (configuration not stated),inactive,
Cc1ccc(CNC(=O)c2ccc(OC3CCN(S(C)(=O)=O)CC3)c(Cl)c2)s1,inactive,
COc1cccc(SCC(=O)NCc2cc3n(n2)CCNC3)c1,inactive,
COc1ccc(-c2cc(CC3(N(Cc4ccc(CO)o4)Cc4ccc(CO)o4)COC3)no2)cc1,inactive,
CC[C@H]1CN2CC[C@H]1C[C@@H]2CNC(=O)c1ccc(N(C)C)cc1,inactive,
COc1cccc(CNC(=O)Cn2c(C)cc3nc4n(c(=O)c32)CCCC4)c1,inactive,
CCCCNC(=O)C1CCCN(c2nnc(C)c3c(C)n(-c4ccc(Cl)cc4)nc23)C1 (configuration not stated),inactive,
COc1ccc(C(=O)N2CCC(Oc3ncccc3C(=O)N(C)C)C2)c(OC)c1 (configuration not stated),inactive,

SMILES,Potency,"activity, negative = inhibition"
O=C(Nc1ccc(C2(C(=O)N3CCCCCC3)CCC2)cc1)C1CC1,inactive,
O=C(c1cc(F)ccc1F)N1CCCC(n2cc(-c3nc(C4CC4)no3)nn2)C1 (configuration not stated),inactive,
CC(C)S(=O)(=O)c1oc(-c2ccc(F)cc2)nc1S(=O)(=O)c1ccc(F)cc1,11.2 µM (active),
O=C1CC2CCN(Cc3cccnc3)CC2CCN1 (configuration not stated),inactive,
COc1ccccc1Nc1cc(C(=O)NCCCN(C)C2CCCCC2)c2ccccc2n1,10 µM (active),
CCc1nc2c(c(-c3ccc(Cl)cc3)n1)CCN([S+](=O)([O-])c1cccs1)CC2,12.6 µM (active),
Cc1nn(-c2ccc(C(C)C)cc2)c(C)c1[C@@H]1C=C[C@@H](NC(=O)CC2(CC(=O)O)CCCC2)C1,inactive,
Cn1cc(CNC(=O)C[C@@H]2C[C@H]3O[C@H](CNC4CCCC4)[C@@H](O)[C@H]3O2)cn1,inactive,
Cc1ccc(NC(=O)c2cnc(-c3ccccc3)nc2-c2ccncc2)cc1C,inactive,
C=CCNC(=O)CCc1c(CC)nn(-c2ccccc2)c1Oc1ccccc1OC,inactive,
COc1ccc(NC(=O)Cn2c(=O)n(-c3ccccc3)c(=O)c3c2cc(C)n3C)cc1,inactive,
O=C(NC(C(=O)N1CCCCC1)C1CCN(C(=O)c2ccc(Cl)cc2)CC1)c1ccccc1 (configuration not stated),5.01 µM (active),
Cc1cccc(NC(c2cccc(F)c2)c2ccc3ccc(C)nc3c2O)n1 (configuration not stated),6.31 µM (active),
Cc1cccc(C(=O)Nc2ccc(-c3nc4ccccc4s3)c(C)c2)c1,inactive,
COc1ccc(CCNC(=O)c2ccc3c(c2)sc2nc(-c4ccc(C)cc4)cn23)cc1OC,inactive,
COC(=O)C1=C(C)N=C2SC=C(CC(=O)NCc3ccccc3F)N2C1c1ccccc1Cl (configuration not stated),11.2 µM (active),
COC[C@@H]1CN(Cc2cnn(C)c2C)C[C@H]1c1nc(C2CC2)no1,inactive,
COCc1nc(C2CCCN(C(=O)c3ccccn3)C2)no1 (configuration not stated),inactive,
COc1ccc(C2Cn3nnc(-c4noc(-c5ccccc5)n4)c3CO2)cc1 (configuration not stated),inactive,
C[C@H](C(=O)N1Cc2ccccc2CC2(CCN(Cc3ccncc3)CC2)C1)c1ccccc1,11.2 µM (active),
CCOC(=O)c1ccccc1NC(=O)c1sc2nc(-c3ccc(F)cc3)cn2c1C,inactive,
COc1ccc(N2CCN(C(=O)COc3ccc(NC(C)=O)cn3)CC2)cc1,inactive,
COCCOCC(=O)N1CCCC(c2nc(-c3ccccc3)no2)CCNC(=O)CC1 (configuration not stated),inactive,
Cc1ccc(CSc2oc(-c3cccs3)nc2S(=O)(=O)c2ccc(C)cc2)cc1,inactive,
O=C1CC(NCc2ccoc2)CN1CCc1cccc(Cl)c1 (configuration not stated),10 µM (active),

SMILES,Potency,"activity, negative = inhibition"
Cn1c(C(=O)Nc2cccc(C(F)(F)F)c2)cc2c(=O)n3ccccc3nc21,inactive,
Cc1ccc(F)c(OCC(=O)c2ccc3c(c2)N(CCCC(=O)NCC2CCCO2)C(=O)CO3)c1 (configuration not stated),inactive,
O=C(Nc1ccc(Cl)cc1)c1nc2c(o1)CCN(Cc1ccsc1)CC2,inactive,
CCN(CC)C(=O)C(NC(=O)c1ccc(OC)cc1)C1CCN(C(=O)c2ccc(F)cc2)CC1 (configuration not stated),inactive,
O=C1CCC(C(=O)NCc2ccc(-c3cnc4c(Oc5ccccc5)nccn34)cc2)N1 (configuration not stated),inactive,
COc1ccc(-n2nc(C)c([C@@H]3C=C[C@@H](NC(=O)Nc4ccccc4)C3)c2C)cc1,10 µM (active),
CCN(CC)CCNC(=O)Cn1ncc2c3ccccc3n(Cc3ccccc3C)c2c1=O,10 µM (active),
O=C(Cc1ccccc1)N1[C@H]2CC[C@@H]1c1cnc(-c3ccc(F)cc3)nc1C2,inactive,
CCOC(=O)c1c(C)oc2nc(C)nc(N3CCN(c4ccc(OC)cc4)CC3)c12,10 µM (active),
CCOC(=O)C1CCN(C(=O)c2cccc3c2CCN3C(=O)Nc2ccccc2)CC1,11.2 µM (active),
COc1ccc(NC(=O)O[C@@H]2CO[C@H]3[C@@H]2OC[C@@H]3NC(=O)C2CCCCC2)cc1,inactive,
O=C(c1cccc2[nH]ccc12)N1C[C@@H](CO)[C@H](c2ccccn2)C1,inactive,
Cc1ccc(C)c(C(=O)NC2CCN(c3cnn(CC4CC4)c(=O)c3)CC2)c1,inactive,
CC1=C(c2ccc(Cl)cc2)S(=O)(=O)N=C1N1CCN(c2cc(C)ccc2C)CC1,inactive,
CCC(CC)C(=O)NC[C@H]1O[C@H](Cc2cc(-c3ccc(F)cc3)on2)CC[C@@H]1O,inactive,
COCCn1cc2c3c(cccc31)CN(C(=O)c1c(F)cccc1Cl)CC2,inactive,
CC(C)CN=C1S[C@H]2[C@H]([C@@H](O)[C@H](O)C[C@@H]2C(N)=O)N1Cc1ccc(F)cc1,,4.29% [at 44.1 µM]
CC(C)(C)c1ccnc(N[C@H]2CO[C@H]3[C@@H]2OC[C@H]3OC(=O)Nc2cccc(C(F)(F)F)c2)n1,inactive,
COC(=O)c1ccc(NC(=O)N2[C@H]3CC[C@@H]2c2cnc(-c4ccc(F)cc4)nc2C3)cc1,7.08 µM (active),
CS(=O)(=O)c1cnc(NCCc2cnc[nH]2)nc1C1CCCNC1 (configuration not stated),inactive,
CC(C)CCN1CCC(N2CCN(C(=O)C3CCC3)CC2)C1=O (configuration not stated),inactive,
COc1ccc(C(=O)Nc2cccc(-c3nnc4n3CCCC4)c2)cc1,10 µM (active),
COc1cccc(-c2ccnc3nc(-c4ccccc4OC)nn23)c1,inactive,
CCn1cc(-c2ccccc2)cc1C(=O)NCc1ccccn1,inactive,
COCCN1C(=O)[C@H]2CN(Cc3ccsc3)C[C@H]2C1=O,inactive,

SMILES,Potency,"activity, negative = inhibition"
COc1cc2c(cc1OC)C(CNC(=O)c1cccc(Cl)c1)N(C(=O)Nc1ccccc1)CC2 (configuration not stated),inactive,
C[C@]1(O)CCN(C(=O)c2ccc(N3CC(=O)NC3=O)cc2)C[C@@H]1O,inactive,
O=C(Cc1cccc(Cl)c1)NCc1nnc2ccc(-c3ccccc3)nn12,inactive,
O=C(O)Cn1ccc2cc(OCCc3cccc(-c4cccnc4)c3)cnc21,inactive,
O=C1CCNCCCOCCN1,inactive,
Clc1ccc(-c2nnc3n2CCN(Cc2cccc4ccccc24)C3)cc1,inactive,
CCOC(=O)C1CCN(c2nc3c(S(=O)(=O)c4ccc(CC)cc4)nnn3c3ccc(Cl)cc23)CC1,inactive,
COc1ccc(Cl)cc1S(=O)(=O)N1CCCC(CNC(=O)c2ccco2)C1 (configuration not stated),inactive,
COc1ccc2[nH]c3c(c2c1)CCNC31CCN(C(=O)c2ccnn2C)CC1,inactive,
CCc1ccc(CNC(=O)C2CCN(c3nnc(C)c4c(C)n(-c5ccc(C)cc5)nc34)CC2)cc1,10 µM (active),
CCOC(=O)c1ccc(NC(=O)Cn2ccn3nc(-c4ccccc4)c(CO)c3c2=O)cc1,inactive,
Cc1cccc(-n2nc(-c3c(C)nc4scc(CC(=O)NCc5ccco5)n4c3=O)cc2C)c1C,inactive,
Nc1nc2c(s1)C(c1ccccc1)CC(=O)N2 (configuration not stated),inactive,
CS(=O)(=O)N1CCCN(C(=O)Cc2cccc(F)c2)CCNC(=O)CC1c1ccccc1 (configuration not stated),inactive,
COCc1cc(C[C@@H]2CC[C@H](O)[C@@H](CN(CC3CCCCC3)CC3CCCCC3)O2)no1,3.16 µM (active),
O=C1c2cc(N3CCOCC3)nc(-c3cccnc3)c2CN1C1COC1,inactive,
CC(C)c1nnsc1CN1CCn2nc(CCC(=O)N3CCCC3)cc2C1,inactive,
Cc1ccccc1CNC(=O)C1CCCN(Cc2cccnc2)CCC(=O)NCC1 (configuration not stated),inactive,
COC(=O)c1cc(NC(=O)CCS(=O)(=O)c2cc(Br)cc3c2N(C(=O)C2CC2)CC3)cc(C(=O)OC)c1,inactive,
Cc1cccc(Nc2cc(C)nc(-n3nc(C)cc3C)n2)c1,5.62 µM (active),
COc1cccc(CC(=O)N2CCN(c3cc(-c4cccs4)[nH]n3)CC2)c1,inactive,
Cc1ccc(Cn2c(=O)n(Cc3nc(-c4ccccc4)no3)c(=O)c3cc4c(cc32)OCO4)cc1,inactive,
